Assay outcomes from PubChem.
Hits are enriched below; roughly 1.3% of the tested compounds scored in any of these assays.
IL1B NFkB inh = blocks IL-1B driven NFkB nuclear translocation in HUVEC cells. AID 796. HUVEC IL-1B NFkB p65 nuclear translocation imaging. actives 0.43% (n = 94,000). inhibition, % at 2 µM;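 active = inhibition above about 30% together with a positive call from visual inspection of the well image, limit read from the data; inconclusive = inhibition above a set limit but visual check negative; inactive = inhibition not above a set limit, visual check negative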;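 also: nuclear over cytoplasmic p65 intensity ratio measured by imaging; 0% = IL-1B stimulated DMSO wells and 100% = unstimulated DMSO wells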
IL1B NFkB pot = enhances IL-1B driven NFkB nuclear translocation | AID 819 | actives 0.3% (n = 94,000) | activation, % at 2 µM | HUVEC IL-1B NFkB p65 nuclear translocation imaging;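 active = activation above 40%, about the mean plus 3 SD, also judged a hit on visual image review; inconclusive = activation above 40% but not a hit on visual review; inactive = activation not above 40% and no visual hit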;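 also: percent activation is computed from the nuclear over cytoplasmic p65 intensity ratio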
IL1B cytotox = HUVEC cytotoxicity counter-screen, IL-1B stimulated | cell count reduction, % at 2 µM | actives 0.41% (n = 94,000) | HUVEC cell count loss, Hoechst imaging | AID 845;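 active = cell count reduction more than 3 SD above the screen-wide mean, cut at about 70% in these data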;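 also: normalized per plate to untreated control cells as the no-loss baseline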
Insulin prom inh = TRM-6 insulin promoter activity inhibition. actives 0.9% (n = 130,000). inhibition, % at 2 µM. TRM-6 cells (human fetal islet line), insulin promoter-eGFP reporter, imaging; reporter expression induced with tamoxifen;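 active = inhibition above the mean plus 3 SD, with well images judged a real hit on visual review, cut at about 60% in these data, passing the limit was not always enough; inconclusive = inhibition over the cutoff but images rejected on review; inactive = inhibition not above the cutoff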
An asterisk follows results filed as active; ? = inconclusive; · = no result given.

SMILES | IL1B NFkB inh | IL1B NFkB pot | IL1B cytotox | Insulin prom inh
CCOC(=O)c1ccc(NC(=O)CSC(=S)N2CCOCC2)cc1 | · | · | · | -62
CC1CCN(c2oc(-c3cccc4ccccc34)nc2C#N)CC1 | 100* | -100 | 94* | 8
CCCCC(CC)C(=O)NCc1ccc(F)cc1 (stereo unspecified) | · | · | · | -56
O=C1c2ccccc2CN1CCSC(=S)N1CCOCC1 | · | · | · | 31
CN(CCc1ccccn1)C(=O)CN(C)S(=O)(=O)c1ccc2c(c1)c(=O)n(C)c(=O)n2C | -41 | 41* | 3 | -51
COc1ccc(NC(=O)C(c2ccc(OC)cc2)N(C)C(=O)CNC(C)=O)cc1 (stereo unspecified) | 1 | -1 | 19 | 77*
Cc1cc(=O)[nH]c(SCCCOc2ccc(F)cc2)n1 | -3 | 3 | 2 | 33
O=C(N/N=C/C=C/c1ccccc1[N+](=O)[O-])c1cc(-c2cccnc2)nc2ccccc12 | · | · | · | 27
COc1cccc(/C=N/NC(=O)CN2CC(c3ccccc3)CC2=O)c1O (stereo unspecified) | · | · | · | 8
O=[N+]([O-])c1cccc(/C=N/Nc2nc(N3CCCCC3)nc(N3CCCCC3)n2)c1 | · | · | · | 71*
Cc1nc2ccc(NC(=O)N3CCSCC3)cc2s1 | 7 | -7 | -5 | -34
O=C(Cn1nc(-c2ccccc2)c2ccccc2c1=O)Nc1cccnc1 | -11 | 11 | 7 | 77*
Cc1cccc(Oc2nc(CN3CCOCC3)nc3sc4c(c23)CCCC4)c1 | · | · | · | 36
CNC(=O)C1CCC(=O)N1Cc1ccccc1Cl (stereo unspecified) | -4 | 4 | 7 | -47
CCOC(=O)N1CCC(NC(=O)c2cc(C(=O)NC3CCCC3)ccc2CO)CC1 | 61* | -61 | 40 | ·
Cc1ccc(CSc2nc3c(c(N(C)C)n2)CCCC3)cc1 | -11 | 11 | -43 | 17
O=C(Nc1ccsc1C(=O)NC1CC1)c1ccccc1 | -1 | 1 | 32 | 85*
Cc1noc(C)c1C(=O)NC(C)C1CCCO1 (stereo unspecified) | -2 | 2 | 13 | 89*
O=C(NCC1CCCO1)NC1CCCCC1 (stereo unspecified) | 20 | -20 | 94* | 7
Cc1[nH]nc2c1C1(CCC(c3ccccc3)CC1)C(C#N)=C(N)O2 (stereo unspecified) | -7 | 7 | 86* | 0
COc1ccc(NC(=O)c2nc3nc(C)cc(C(F)F)n3n2)cc1OC | · | · | · | 71*
COc1ccc(NC(=O)COC(=O)C2CCC(C(C)(C)C)CC2)c([N+](=O)[O-])c1 (stereo unspecified) | · | · | · | 18
N=c1sccn1CC(=O)NC(=O)NC1CCCC1 | · | · | · | 88*
CC(=O)Nc1ccc2nc(-c3ccc(Br)o3)[nH]c2c1 | · | · | · | 21
[O-]/[N+](=C\c1ccc(F)cc1)c1ccccc1 | 12 | -12 | 4 | 14
SMILES | IL1B NFkB inh | IL1B NFkB pot | IL1B cytotox | Insulin prom inh
O=C1C=C(Nc2ccc(Cl)cc2)CC(c2ccccc2)C1 (stereo unspecified) | · | · | · | 12
CCc1nnc(NC(=O)c2cccnc2)s1 | -147 | 147* | 8 | 12
CN(C)CCNC(=S)Nc1ccc(Br)cc1 | · | · | · | -58
NC(N)=NC1=NC(=O)/C(=C/c2ccccc2-n2cccn2)S1 | · | · | · | -23
CCc1ccc(NC(=O)Cn2nc(C(F)(F)F)c3c2CCC3)cc1 | -9 | 9 | -2 | 14
Cc1onc(-c2ccccc2)c1C(=O)Nc1ccc(S(=O)(=O)N2CCCC2)cc1 | · | · | · | 78*
CCCCOC(=O)CSc1n[nH]c(=O)[nH]c1=O | 15 | -15 | 4 | 79*
CC(NS(=O)(=O)c1ccccc1)C(=O)Nc1nccs1 (stereo unspecified) | -44 | 44* | -11 | 0
COC(=O)c1ccc2c(c1)C(C)(C)C(/C=C/c1ccc(OC)c(OC)c1OC)=[N+]2C | 37* | -37 | -2 | 3
Cc1cccc(-n2ncc3c(Nc4c(C)n(C)n(-c5ccccc5)c4=O)ncnc32)c1 | -1 | 1 | -45 | 100*
Cc1nn2c(Nc3ccccc3)c3c(nc2c1-c1ccccc1)CCC3 | · | · | · | 91*
Cc1c(NS(=O)(=O)c2cc(NC(=O)CCN3CCCC(C)C3)ccc2Cl)c(=O)n(-c2ccccc2)n1C (stereo unspecified) | · | · | · | -42
Cc1csc(NC(=O)c2cc3c(C)nn(Cc4ccccc4Cl)c3s2)n1 | · | · | · | 8
Cc1cc(C)cc(C(=O)NCC(=O)OCC(=O)c2cc(C)n(CC(F)(F)F)c2C)c1 | · | · | · | -14
CCOc1ccc(N(CC(=O)NCCc2ccc(Cl)cc2)S(=O)(=O)c2c(C)[nH]c(=O)[nH]c2=O)cc1 | · | · | · | 14
O=C(OCc1ccccc1)/C(=C/c1ccc(Cl)cc1)NC(=O)c1ccccc1Cl | -40 | 40* | -69 | ·
CCOC(=O)c1c2n(c3ccc(O)cc13)CCCCC2 | 11 | -11 | 17 | 86*
COc1ccc(CCNC(=O)C2CCN(C(=O)NC3CCCCC3)CC2)cc1 | 39* | -39 | -8 | 19
Cc1cccc(Cn2c(Sc3nc(C)cs3)nc3c2c(=O)[nH]c(=O)n3C)c1 | 4 | -4 | 2 | ·
CCCCn1c(N)c(NCCC(C)C)c(=O)[nH]c1=O | · | · | · | 82*
O=C(Oc1ccccc1)c1cccc(COC(=O)c2cnccn2)c1 | -30 | 30 | 87* | ?
CN(C)S(=O)(=O)c1ccc(N2CCOCC2)nc1 | -21 | 21 | -12 | -350
O=C(COC(=O)C12CC3CC(CC(C3)C1)C2)Nc1ncc(Cl)cc1Cl | 18 | -18 | -8 | 18
O=C(NCC1(c2ccccc2)CCCC1)c1ccc(Br)o1 | · | · | · | 9
Cc1cc2c(c(SCC#N)n1)C(=O)OC2 | · | · | · | -4
SMILES | IL1B NFkB inh | IL1B NFkB pot | IL1B cytotox | Insulin prom inh
COC(=O)c1oc2ccc(Br)cc2c1-n1cccc1 | 40* | -40 | -81 | ·
COc1ccc(OC)c2[nH]c(=O)c(CCNC(=O)c3ccc(Br)o3)cc12 | 0 | 0 | 30 | 86*
CCCCOC(=O)Nc1ccc(C)c(Cl)c1 | 28 | -28 | 91* | -63
Cc1cc(Cl)c(OCCCSc2nc(C)cc(=O)[nH]2)c(Br)c1 | 10 | -10 | 90* | 33
N#Cc1ccc2c(c1)nc1ccccn12 | · | · | · | 79*
COc1ccccc1/C=C/C(=C1/C(=O)N(c2ccccc2)N=C1C)c1ccc(C)cc1 | · | · | · | 71*
CC(=O)c1cccc(NC(=O)C(CC(C)C)NC(=O)C2CCCCC2)c1 (stereo unspecified) | · | · | · | 7
COc1ccc(-n2cc(C(=O)O)c3ccccc3c2=O)cc1 | 11 | -11 | -64 | -76
O=C(NCCCO)c1ccc2[nH]c3c(c2c1)CCCC3 | -83 | 83* | -14 | 22
COc1cc(C(=O)NCCc2cc3c(OC)ccc(OC)c3[nH]c2=O)cc(OC)c1OC | · | · | · | -13
COc1ccc(CCNC(=O)c2cn3ccc(C)cc3n2)cc1OC | · | · | · | 64
Cn1c(=O)c(Oc2ccc(F)cc2)c(O)c2ccccc21 | · | · | · | 64*
O=C(COC(=O)CC12CC3CC(CC(C3)C1)C2)Nc1ncc(Cl)cc1Cl | 0 | 0 | -6 | 100*
COc1cc2[nH]c(=O)n(CCCCCC(=O)NCCc3c[nH]c4ccccc34)c(=O)c2cc1OC | 0 | 0 | -6 | 67*
CN(C)c1ccc(NC(=O)COC(=O)c2cc(=O)c3ccccc3o2)cc1 | · | · | · | 67*
